# In the library only some 9.2% were active in any assay of this set; here they are far more common.
# HTT ATP protect – protects HTT-Q103 PC12 cells, measured by ATP; PC12 HTT-Q103 induced, cytoprotection, ATP luminescence, 40 h; Potency, µM (series often up to 56.4 µM), for the others: cytoprotection (ATP increase), actives largely listed as activators; hit rate 0.14% among 230,000; active = well fitted curve in the direction sought with a large enough effect; inconclusive = small, poorly fitted or top-dose-only effect, or another doubt; inactive = no such curve, though single readings can be large; an effect the other way counts as inactive or inconclusive; note: % of control where 0% means no effect; nearly all actives have a fitted effect of over 45% in size
#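 ATP quantification (ATPlite) reports survival of PC12 cells in which tebufenozide, 100 nM final, switches on Htt exon 1 with 103 glutamines linked to GFP; compounds are titrated.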
# JMJD2E inh – inhibitors of human JMJD2E histone demethylase. AID 2147. hit rate 1.6% among 230,000. B2RXH2. JMJD2E catalytic domain, FDH-coupled NADH fluorescence (FDH is formaldehyde dehydrogenase). Potency, µM (doses to about 57.1 µM), for inactives: at the top dose activity change, negative = inhibition, hits mostly inhibitors;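 note: 0% = wells with enzyme and -100% = buffer wells without enzyme; nearly all actives have a fitted effect of over 50% in size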
# LMNA splice mod – LMNA splicing modulation | HeLa LMNA splicing GFP/RFP minigene ratio, 48 h | Potency, µM (highest dose often 46.1 µM), without a hit: at the highest dose ratio change, negative = inhibition, most hits filed as inhibitors | hit rate 0.01% among 200,000; active = well fitted inhibition curve with a large enough effect in the signal ratio, with a control signal flat, not every such curve was filed as active; inconclusive = small, poorly fitted or top-dose-only effect, or effect the other way, or a change in a side signal; the % refers to the signal ratio; note: % is set by controls: 0 for no effect and ±100 for the full control effect
#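 S3 HeLa stable clones carrying a lamin A-EGFP splicing minigene plus DsRed2 were seeded at 600 cells/well in Opti-MEM with 2% FBS, pin-dosed and incubated 48 h at 37°C. Acumen cytometry (488 nm) gave the GFP/RFP total-intensity ratio.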
# HPGD inh – inhibitors of human 15-hydroxyprostaglandin dehydrogenase (HPGD); Potency, µM, without a hit: at the highest dose activity change, negative = inhibition, actives largely listed as inhibitors; AID 894; P15428; hit rate 4.3% among 150,000; purified HPGD, NADH fluorescence kinetic, PGE2 substrate; note: % is set by controls: 0 for no effect and ±100 for the full control effect
# Target sequence (P15428 whole entry, looked up): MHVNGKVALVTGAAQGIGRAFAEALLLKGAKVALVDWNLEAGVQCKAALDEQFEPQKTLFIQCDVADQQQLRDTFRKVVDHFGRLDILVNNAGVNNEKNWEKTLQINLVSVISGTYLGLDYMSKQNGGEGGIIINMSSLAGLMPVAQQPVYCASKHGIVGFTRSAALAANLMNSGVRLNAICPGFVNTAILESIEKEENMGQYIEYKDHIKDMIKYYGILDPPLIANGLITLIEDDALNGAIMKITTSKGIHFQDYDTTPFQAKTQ
#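 NADH formation kinetics: reaction with 30 uM PGE2 and 1 mM NAD+ (final), 20 nM enzyme, Tris-HCl pH 8 with Tween 20, after 15 min compound preincubation at room temperature. Fluorescence change, last versus first of five reads.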
# HttQ103 aggreg – reduces HttQ103-GFP aggregates in PC12 cells; PC12 HttQ103-GFP aggregates, Acumen cytometry, 40 h; Potency, µM (doses to about 46.1 µM), without a hit: top-dose activity change, negative = inhibition, most hits filed as inhibitors; hit rate 1.1% among 220,000; AID 1688; active = well fitted curve in the direction sought with a large enough effect; inconclusive = small, poorly fitted or top-dose-only effect, or another doubt; inactive = no such curve, though single readings can be large; an effect the other way counts as inactive or inconclusive; note: % is set by controls: 0 for no effect and ±100 for the full control effect; nearly all actives have a fitted effect of over 60% in size
#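 Compounds (qHTS titration) were added to PC12 cells expressing an ecdysone-driven HTT exon 1 Q103–GFP fusion after induction with 100 nM tebufenozide. Aggregate formation was measured as GFP objects in cell lysates.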
# ALDH1A1 inh – blocks purified human ALDH1A1 activity | Purified ALDH1A1, NADH fluorescence, propionaldehyde substrate | Potency, µM (titrated, usually from 75.3 µM), for inactives: at the highest dose activity, negative = inhibition, usual class: inhibitors | AID 1030 | hit rate 7.3% among 220,000;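 note: plate controls were no enzyme wells and a reference inhibitor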
# Target sequence (P00352 whole entry, looked up): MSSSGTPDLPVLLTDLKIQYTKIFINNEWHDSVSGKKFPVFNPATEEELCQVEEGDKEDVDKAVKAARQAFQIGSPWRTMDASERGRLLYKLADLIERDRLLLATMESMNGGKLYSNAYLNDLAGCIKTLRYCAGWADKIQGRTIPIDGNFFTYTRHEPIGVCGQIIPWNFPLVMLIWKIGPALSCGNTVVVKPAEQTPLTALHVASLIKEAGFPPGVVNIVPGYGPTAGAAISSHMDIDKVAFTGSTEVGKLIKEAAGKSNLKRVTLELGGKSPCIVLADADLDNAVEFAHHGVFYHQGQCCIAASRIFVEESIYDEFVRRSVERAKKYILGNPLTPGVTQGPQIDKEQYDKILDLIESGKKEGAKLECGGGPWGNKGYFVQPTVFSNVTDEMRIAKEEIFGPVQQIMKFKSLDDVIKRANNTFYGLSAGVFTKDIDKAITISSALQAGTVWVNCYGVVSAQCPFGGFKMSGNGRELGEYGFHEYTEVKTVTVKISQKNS
# Numbers without * were called inactive; ? = inconclusive; . = no result given; ! = repeats disagree; [ ] = another dose, or the depositor's remark. Unless noted, calls come from the whole dose curve; as a rule, active = well fitted inhibition curve with a large enough effect (not every such curve was filed as active); inconclusive = small, poorly fitted or top-dose-only effect, or another doubt; inactive = no such curve, though single readings can be large or run the other way. Potency is the fitted concentration of half-maximal effect.
SMILES,HTT ATP protect,JMJD2E inh,LMNA splice mod,HPGD inh,HttQ103 aggreg,ALDH1A1 inh
CN(C)c1ccc(/C=N/n2c(-c3cccnc3)n[nH]c2=S)cc1,-40%,?,-22%[46 µM],.,13%,?
COc1ccccc1-c1oc2ccccc2c(=O)c1OC,?,?,.,7%,.,-8%
COc1ccc2nc(SCC(=O)N3CCN(c4ccc(F)cc4)CC3)c(C#N)cc2c1,-2%[1.9 µM],-12%,-3%,-6%,6%,7.9µM*
COCCn1c(=O)c(-c2cn(C)c3ccccc23)nc2cnc(Oc3ccc(OC)cc3)nc21,11%,.,.,-7%,.,-6%
Cc1ccc(Cl)cc1N,-63%,.,.,-10%,.,-11%
CC(C)c1ccc(NC(=S)NN(c2ccccc2)c2ccccc2)cc1,31%[10 µM],2%,14%,22µM*,-16%,14µM*
Cc1c(NC(=O)c2cccs2)cccc1-c1nc2cc(Cl)ccc2o1,.,.,-1%[46 µM],.,.,.
Cc1ccc(-c2nn3c(C)nnc3s2)cc1NC(=O)c1ccc(-c2cccc(Cl)c2)o1,-35%,-16%,-2%,22µM*,?,?
C[C@@H]1CNCCN1S(=O)(=O)c1cccc2cnccc12,13µM*!,-7%,.,2%,.,-3%
Cc1cnc(CNc2nc(-c3ccc4c(c3)OCO4)nc3ccccc23)cn1,11%,?,-4%,-23%,.,-13%
CCOc1ccc(CNC(=O)C2Cc3ccccc3N2C(=O)CC)cc1OC (stereo not given),.,.,5%[46 µM],.,.,.
O=C(Nc1ccc(C(=O)OCc2cc(=O)n3c4c(sc3n2)CCCC4)cc1)c1ccc(F)cc1,.,.,8%[46 µM],.,.,.
Cc1cc(/C=N\NC(=O)c2cccs2)c(C)n1-c1ccc2ncccc2c1,-14%,-18%,?,?,-22%,20µM*
CCc1cccc(C)c1NC(=O)c1cc(C)oc1C,1%[0.074 µM],-3%,-7%,-8%,1.3µM*,-3%
O=C(NCCO)C(O)C(O)C(=O)NCCO (stereo not given),18%[10 µM],-1%,-6%[46 µM],.,5%[9.22 µM],18µM*
CCN1CCN(c2ccc(N=Cc3ccc(O)cc3O)cc2)CC1,.,14µM*,.,.,.,-6%
C/C(=N/NC(=O)CNc1ccc(C)cc1)c1ccc(Cl)cc1,17%[10 µM],-5%,-16%,-9%,4%,?
CC(CCC(=O)O)C1CCC2C3C(=O)CC4CC(=O)CC[C@@]4(C)C3CC(=O)[C@]12C (stereo not given in full),-70%,2%,.,-14%,.,-5%
CCCN(CCC)S(=O)(=O)c1ccc(C(=O)Nc2nnc(CSC)o2)cc1,-43%,?,?,-7%,11µM*,12%
CC1CN(C(=O)C(C)N2C(=O)c3ccccc3C2=O)CC(C)O1 (stereo not given),-8%,8%,0%,-9%,2%,13%
CN(C)Cc1ccccc1-c1nc(N(C)C)c2ccccc2n1,-83%,.,?,.,.,28%
CCOc1ncccc1C(=O)NCc1ccc(C)cc1,-20%[10 µM],9%,-1%,16µM*,17%,0%
CN1/C(=C\C(=O)COC(=O)Cn2nnc(-c3ccccc3)n2)C(C)(C)c2ccccc21,-8%,?,-2%,?,11µM*,-14%
COc1ccc(NC(=O)/C=C/C(=O)O)c([N+](=O)[O-])c1,5%[10 µM],-11%,.,.,-3%[9.22 µM],19µM*
O=C1ON=C(c2ccccc2)/C1=C/c1ccc(OS(=O)(=O)c2ccccc2)cc1,12%[10 µM],?,-7%,10µM*,?,11µM*
SMILES,HTT ATP protect,JMJD2E inh,LMNA splice mod,HPGD inh,HttQ103 aggreg,ALDH1A1 inh
COC(=O)CN1C(=O)C2(C(C#N)=C(N)Oc3ccccc32)C2=C1CC(C)(C)CC2=O (stereo not given),0%,-5%,12%,-1%,-2%[1.84 µM],6.3µM*
CC(C)CC(=O)NC(=S)Nc1cccc(NC(=O)c2ccccc2)c1,23%[10 µM],7%,-12%,-19%,?,25µM*
Cc1ccc(C(=O)N2CCCC(c3ccc(Cl)cc3)=N2)cc1,-13%,-8%,-8%[9.22 µM],.,-9%,13µM*
COc1cc(/C=N/NC(=O)c2sc(N)c(C#N)c2C)cc(Br)c1O,-19%,?,?,-20%,30%,13µM*
O=C=Nc1ccc(Cc2ccc(N=C=O)cc2)cc1,-6%,.,.,-3%,.,5%
CCOC(=O)c1c(N2C(=O)CC(Sc3ccccc3C(=O)O)C2=O)sc(C)c1C (stereo not given),-7%[10 µM],1%,.,.,0%[9.22 µM],.
O=C(COC(=O)c1cccs1)c1ccc2c(c1)OCCO2,-8%,4%,4%,16µM*,10%[9.22 µM],18µM*
Cc1cc2c(N)cccc2nn1,-10%,?,10%,-23%,16%,4µM*
O=C(NCCN1CCOCC1)c1ccc(-n2c(=O)c(=O)[nH]c3ccccc32)cc1,.,.,.,-15%,.,4%
CC1CCN(C(=O)COc2ccccc2F)CC1,-33%,0%,2%,25µM*,1%,-6%
CC(=O)NC(=S)Nc1cccc2ccc(C)nc12,26%[10 µM],9%,.,.,28%[9.22 µM],.
O=C(O)C12C[C@H]3C[C@@H](C1)CC(n1ncc(N4CCN(c5ccccc5)CC4)c(Cl)c1=O)(C3)C2,-18%[10 µM],0%,-14%,-16%,-15%,1.3µM*
c1ccc2c(c1)OCC(c1nn3c(Cn4nnc5ccccc54)nnc3s1)O2 (stereo not given),-4%[10 µM],-4%,-22%,10µM*,-30%,11µM*
CC(=O)N/N=C(\C)C1COc2ccccc2O1 (stereo not given),1%[10 µM],8%,.,.,20%[9.22 µM],.
Cc1ccc(CNC(=O)CCS(=O)(=O)c2ccc(Br)s2)o1,-1%,-5%,7%,-16%,14%,22µM*
Cc1[nH]nc2c1C1(C(=O)N(Cc3ccc(Cl)cc3)c3ccccc31)C(C#N)=C(N)O2 (stereo not given),16%[10 µM],4%,-2%,-10%,12%,?
O=C(c1ccccc1)[C@@H]1O[C@H]1c1ccc(-c2ccccc2)cc1,26%,-18%,.,?,.,-29%
COc1ccc(N(C(=O)c2ccco2)C(C(=O)NC2CCCC2)c2ccc(N(C)C)cc2)cc1 (stereo not given),-14%[10 µM],-2%,4%,-4%,21%[9.22 µM],2.5µM*
O=c1c(Cc2ccc(Cl)cc2Cl)c(O)ccn1Cc1ccc(Cl)cc1,-4%[10 µM],-2%,?,?,20µM*,?
CC1(C)CC(=O)C(Sc2ccccc2[N+](=O)[O-])=C(O)C1,.,?,?,?,0%,7.1µM*
CCOc1ccc(-c2cn3ccccc3n2)cc1[N+](=O)[O-],-35%[10 µM],-7%,-7%,-7%,27%,?
CC(C)N(Cc1nccn1C)C(=O)c1cc(COc2ccc3ncccc3c2)on1,-6%,-18%,.,.,20µM*,-7%

# Screens: PubChem BioAssay, National Center for Advancing Translational Sciences (NCATS)
